Measured values taken from the supplement of paper PMC6555819.

Assays:
Assay in all cases: PBM binding z-score (relative to random genomic background probes); higher = stronger binding; sequences stand for … in GC…GCGATTGACAGCGTAGAATGAAGG
[1] = tested on: FXR:RXRa (NR concentration 270 nM, RXRa partner concentration 90 nM)
Summary of the method: (§1)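 The probes on custom Agilent 4×180K protein-binding microarrays were double-stranded, with 34-nt variable regions bearing direct-repeat seeds, single-nucleotide variants, half-site ablations and random human genomic background sequences. Incubation lasted 1 h with ligand-free nuclear receptor dimers in PBS pH 7.4, 2% milk, 0.02% Triton X-100, 1 mM DTT, 0.2 mg/mL BSA and 0.4 mg/ml salmon testes DNA. Antibodies against each partner (one per run) detected bound dimers, and fluorescence scans were regression-normalized. Binding z-scores take the random background probes as reference.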

[2] = tested on: LXRa:RXRa (NR concentration 270 nM, RXRa partner concentration 90 nM)
Summary of the method: as §1

[3] = tested on: LXRa homodimer (NR concentration 270 nM)
Summary of the method: as §1

[4] = tested on: LXRb:RXRa (NR concentration 270 nM, RXRa partner concentration 90 nM)
Summary of the method: as §1

[5] = tested on: LXRb homodimer (NR concentration 270 nM)
Summary of the method: as §1

[6] = tested on: PPARa:RXRa (NR concentration 270 nM, RXRa partner concentration 90 nM)
Summary of the method: as §1

[7] = tested on: PPARg:RXRa (NR concentration 180 nM, RXRa partner concentration 90 nM)
Summary of the method: as §1

[8] = tested on: PPARg:RXRa 270nM:90nM, anti-RXR (NR concentration 270 nM, RXRa partner concentration 90 nM)
Summary of the method: as §1

[9] = tested on: PPARg:RXRa 30nM:10nM, anti-RXR (NR concentration 30 nM, RXRa partner concentration 10 nM)
Summary of the method: as §1

[10] = tested on: PPARg:RXRa 90nM:30nM, anti-RXR (NR concentration 90 nM, RXRa partner concentration 30 nM)
Summary of the method: as §1

[11] = tested on: PPARg:RXRa DBDmut IVT, anti-RXR (DBD mutation: RXRa K156A/R161A, NR concentration 270 nM, RXRa partner concentration 90 nM)
Summary of the method: as §1

[12] = tested on: PPARg:RXRa IVT, anti-PPARg (NR concentration 270 nM, RXRa partner concentration 90 nM)
Summary of the method: as §1

[13] = tested on: PPARg DBDmut:RXRa IVT, anti-PPARg (DBD mutation: PPARg1 K132A/R137A, NR concentration 270 nM, RXRa partner concentration 90 nM)
Summary of the method: as §1

[14] = tested on: PPARg DBDmut IVT, anti-PPARg (DBD mutation: PPARg1 K132A/R137A, NR concentration 270 nM)
Summary of the method: as §1

[15] = tested on: PPARg homodimer (NR concentration 180 nM)
Summary of the method: as §1

[16] = tested on: PXR:RXRa (NR concentration 270 nM, RXRa partner concentration 90 nM)
Summary of the method: as §1

[17] = tested on: PXR homodimer (NR concentration 270 nM)
Summary of the method: as §1

[18] = tested on: RARa:RXR (NR concentration 270 nM, RXRa partner concentration 90 nM)
Summary of the method: as §1

[19] = tested on: RARa homodimer (NR concentration 270 nM)
Summary of the method: as §1

[20] = tested on: RARb:RXRa (NR concentration 270 nM, RXRa partner concentration 90 nM)
Summary of the method: as §1

| Sequence | PBM binding z-score [1] | PBM binding z-score [2] | PBM binding z-score [3] | PBM binding z-score [4] | PBM binding z-score [5] | PBM binding z-score [6] | PBM binding z-score [7] | PBM binding z-score [8] | PBM binding z-score [9] | PBM binding z-score [10] | PBM binding z-score [11] | PBM binding z-score [12] | PBM binding z-score [13] | PBM binding z-score [14] | PBM binding z-score [15] | PBM binding z-score [16] | PBM binding z-score [17] | PBM binding z-score [18] | PBM binding z-score [19] | PBM binding z-score [20] |
| --- | --- | --- | --- | --- | --- | --- | --- | --- | --- | --- | --- | --- | --- | --- | --- | --- | --- | --- | --- | --- |
| ATCTCTAAGTAAAGTTCAGTGAAAGATCGATAGA | 1.27 | 1.99 | 1.87 | 1.23 | 0.906 | 1.66 | 1.4 | 2.92 | 1.3 | 2.75 | 0.19 | 0.648 | 1.26 | 1.06 | 1.44 | 2.03 | 1.8 | 1.34 | 1.77 | 2.63 |
| CCTACAGGGTCAGCTAGGCCAGAGTAGGGACGGC | 4.39 | 2.61 | -0.714 | 1.7 | -0.84 | 4.2 | 2.56 | 2.7 | 0.464 | 1.31 | 0.563 | 1.44 | -0.42 | -1.17 | 1.25 | 1.92 | -0.627 | 2.68 | -0.295 | 4.03 |
| GCGACTGGGGCAAAGTAGGTTACCATAAGGTTGG | 0.147 | 0.172 | -0.28 | 0.557 | -0.493 | 2.29 | 2.59 | 3.18 | 0.758 | 2.3 | 5.3 | 5.17 | -0.411 | -0.49 | -0.0778 | 0.322 | -0.231 | 0.681 | -0.558 | 1.21 |
| ATATGTAGGTTAAGGGTCATTCAGGTTGGTTCGC | 5.11 | 5.05 | 3.62 | 4.41 | 1.4 | 6.68 | 11.5 | 9.78 | 10.3 | 11.1 | 7.43 | 7.64 | 1.5 | 1.61 | 4 | 5.48 | 2.98 | 5.87 | 2.71 | 3.79 |
| CCTGCTAGGTCAATCGTCAGCTAAAGCAGCTCGC | 3.35 | 2.19 | -0.244 | 1.57 | 0.108 | 2.85 | 1.39 | 2.18 | -0.19 | 1.39 | 4.52 | 3.19 | -0.719 | -1.31 | 0.995 | 0.842 | -0.551 | 1.58 | -0.666 | 3.63 |
| CGAACGAGGCCATGAGTTGATAGCAAATGCCGAT | -0.039 | -0.24 | -0.636 | -0.483 | -1.01 | 0.273 | 0.728 | 0.586 | -0.00312 | 0.44 | 1.62 | 0.713 | -0.17 | -0.886 | 0.125 | -0.17 | -0.294 | 0.133 | -0.191 | 0.941 |
| CCAGACACGTGAAAGGTAACTCAGTCTGGTACGC | -0.513 | -0.178 | -0.428 | 0.0481 | -0.283 | 0.287 | 0.636 | 0.0199 | -0.466 | -0.253 | -0.261 | -0.369 | -0.212 | -0.126 | -0.0268 | -0.338 | -0.312 | -0.206 | 0.0098 | 0.231 |
